Inconclusive results are not listed. The source made the active and inactive calls. How the source made its calls, unless noted: active means hit-call score of the fitted dose curve at least 0.9, where 1 is the maximum; inconclusive means response in the unintended direction; inactive means score below 0.9.

Consider ten compounds from PubChem BioAssay (EPA / NIEHS).

Assay [1] can be described thus: ATG_TCF_b_cat_CIS: Attagene CIS-FACTORIAL HepG2 Assay for human T-Cell-Factor with beta-catenin (TCF/b-cat) (AID 2282965; active means hit-call score of the fitted dose curve at least 0.9, where 1 is the maximum; inactive means score below 0.9). Conditions: HepG2 TCF/beta-catenin cis-reporter transcription, actives raise or lower the signal. The procedure, abridged:
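Endogenous transcription factor activity is captured through cis-promoter reporter constructs transiently introduced into human HepG2 liver cells. Induced reporter mRNA is measured after 24 h and fitted bidirectionally relative to DMSO.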

Assay [2] in a line: ATG_TAL_CIS: Attagene CIS-FACTORIAL HepG2 Assay for human TAL Basal Promoter (AID 2282966; active means hit-call score of the fitted dose curve at least 0.9, where 1 is the maximum; inactive means score below 0.9;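 further: background control endpoint measuring basal TAL promoter reporter mRNA not a specific factor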). The following applies: HepG2 Attagene cis-factorial TAL promoter reporter; actives raise or lower the signal. A digest of the protocol:
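Fluorescence of labelled reporter cDNA fragments, resolved by capillary electrophoresis, gave the readout. Human HepG2 liver cells carried transiently transfected cis-element reporter units and were treated for 24 hours; activity was fitted bidirectionally against DMSO.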

Assay [3] can be described thus: ATG_TGFb_CIS: Attagene CIS-FACTORIAL HepG2 Assay for human Transforming Growth Factor (TGF) (AID 2282967; active means hit-call score of the fitted dose curve at least 0.9, where 1 is the maximum; inactive means score below 0.9). Conditions: HepG2 Attagene CIS TGFb reporter, mRNA transcription; actives raise or lower the signal. A digest of the protocol: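 Transcript-level reporter readout: HepG2 transfectants, 24 h exposure, RNA to cDNA, reporter-specific PCR, fluorescent primer extension, capillary sizing against ROX standards. Gain- or loss-of-signal relative to DMSO.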

Assay [4] in a line: ATG_VDRE_CIS: Attagene CIS-FACTORIAL HepG2 Assay for human Vitamin D Receptor Element (VDRE) (AID 2282968; active means hit-call score of the fitted dose curve at least 0.9, where 1 is the maximum; inactive means score below 0.9). Conditions: HepG2 VDRE cis-reporter transcription, actives raise or lower the signal. A digest of the protocol:
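Reporter mRNA induction, quantified by capillary electrophoresis of fluorescently labelled RT-PCR products, was read 24 h after dosing HepG2 cells carrying transiently transfected cis-regulated reporter units; gain or loss relative to DMSO.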

Assay [5] has as its target Estrogen receptor (Homo sapiens) (UniProt P03372). As to the kind of experiment: ATG_ERa_TRANS: Attagene TRANS-FACTORIAL HepG2 Assay for human Estrogen Receptor alpha (ERa) (AID 2282970). Conditions: HepG2 Attagene TRANS ERa GAL4 reporter, mRNA. The procedure, abridged: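 Human liver HepG2, transient transfection of multiple GAL4-UAS reporter units; TRANS format (exogenous NR-Gal4 chimera). 24 h dosing. Readout: reporter mRNA, RT-PCR, 6-FAM primer extension, HpaI digest, capillary electrophoresis. Positive direction vs DMSO.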

The target in assay [6] is X-box-binding protein 1 (Homo sapiens) (UniProt P17861). As to the kind of experiment: ATG_Xbp1_CIS: Attagene CIS-FACTORIAL HepG2 Assay for human X-box Binding Protein 1 (XBP1) (AID 2282972; active means hit-call score of the fitted dose curve at least 0.9, where 1 is the maximum; inactive means score below 0.9). Conditions: HepG2 XBP1 cis-element reporter, Attagene multiplex; actives raise or lower the signal. The procedure, abridged: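 HepG2 cells transiently transfected with multiple cis-element reporter units report endogenous TF activity; 24 h exposure, then reporter mRNA measured by RT-PCR, 6-FAM labelling, HpaI digestion and capillary electrophoresis. Bidirectional fitting versus DMSO.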
Sequence of X-box-binding protein 1 (Homo sapiens) (P17861 whole entry, looked up): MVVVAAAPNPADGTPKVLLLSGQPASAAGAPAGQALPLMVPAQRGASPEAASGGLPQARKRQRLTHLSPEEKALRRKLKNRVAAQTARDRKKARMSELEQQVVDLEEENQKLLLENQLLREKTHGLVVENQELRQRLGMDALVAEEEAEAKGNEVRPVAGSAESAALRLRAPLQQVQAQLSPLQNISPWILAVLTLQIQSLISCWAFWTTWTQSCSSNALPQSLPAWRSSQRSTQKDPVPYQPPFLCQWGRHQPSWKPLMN

Assay [7] can be described thus: ATG_M_19_TRANS: Attagene TRANS-FACTORIAL HepG2 Assay for M19 Transcription Factor (Internal Marker) (AID 2282974). The following applies: HepG2 Attagene TRANS-FACTORIAL M19 internal marker reporter. A digest of the protocol:
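Transfected HepG2 (GAL4-UAS MRTUs), 24 h compound, TriZol RNA, DNase-treated RT, reporter PCR, FAM label, HpaI digest, CE fluorescence; gain vs DMSO.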

The nature of assay [8]: ATG_GAL4_TRANS: Attagene TRANS-FACTORIAL HepG2 Assay for GAL4 (Internal Marker) (AID 2282976). Conditions: HepG2 Attagene TRANS GAL4 internal marker reporter. The procedure, abridged:
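First, HepG2 cells were transfected with reporter units under GAL4-UAS control. Next, they were treated with chemical for 24 h. Finally, RNA was reverse-transcribed, PCR-amplified, FAM-labelled and resolved by capillary electrophoresis, with induction scored against DMSO.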

Assay [9] concerns the target Glucocorticoid receptor (Homo sapiens) (UniProt P04150). As to the kind of experiment: ATG_GR_TRANS: Attagene TRANS-FACTORIAL HepG2 Assay for human Glucocorticoid Receptor (GR) (AID 2282978).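 Further: activators score as hits since higher reporter transcript over DMSO is fitted.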 Conditions: HepG2 Attagene TRANS GR reporter, mRNA transcription. A digest of the protocol:
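After 24 h incubation with test chemical, transfected HepG2 cells were lysed for RNA; reporter cDNA was amplified, FAM-labelled, HpaI-digested and sized on a capillary analyser. Signal gain relative to DMSO was scored.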

Assay [10] has as its target Oxysterols receptor LXR-alpha (Homo sapiens) (UniProt Q13133). The assay can be described thus: ATG_LXRa_TRANS: Attagene TRANS-FACTORIAL HepG2 Assay for human Liver X Receptor alpha (LXRa) (AID 2282980). The following applies: HepG2 Attagene TRANS reporter, LXRa transactivation. The procedure, abridged: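 Transfect HepG2 with GAL4-UAS multiplex reporter constructs (TRANS format, chimeric receptor-GAL4); treat 24 h; extract RNA, reverse-transcribe, PCR-amplify, FAM-label, HpaI-digest; resolve fragments by capillary electrophoresis. Upward response vs DMSO.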

Assay [11] has as its target Oxysterols receptor LXR-beta (Homo sapiens) (UniProt P55055). As to the kind of experiment: ATG_LXRb_TRANS: Attagene TRANS-FACTORIAL HepG2 Assay for human Liver X Receptor beta (LXRb) (AID 2282981). Conditions: HepG2 Attagene TRANS GAL4-LXRb reporter, mRNA. The procedure, abridged: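 Transient transfection HepG2 (multiplexed RTUs, GAL4-UAS); NR-Gal4 chimera; 24 h exposure; RNA → RT-PCR → 6-FAM primer extension → HpaI → CE; increase vs DMSO.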

Assay [12] has as its target Hepatocyte nuclear factor 4-alpha (Homo sapiens) (UniProt P41235). The assay can be described thus: ATG_HNF4a_TRANS: Attagene TRANS-FACTORIAL HepG2 Assay for human Hepatocyte Nuclear Factor 4 alpha (HNF4a) (AID 2282982). The following applies: HepG2 HNF4a transactivation reporter, mRNA readout. A digest of the protocol: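 Readout is fluorescent reporter-transcript fragments resolved by capillary electrophoresis after RT-PCR from HepG2 cells dosed for 24 h. Cells carried transfected GAL4-UAS reporter constructs measuring exogenous NR-GAL4 chimera activity; DMSO served as baseline.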

Assay [13] in a line: ATG_M_32_TRANS: Attagene TRANS-FACTORIAL HepG2 Assay for M32 Transcription Factor (Internal Marker) (AID 2282984).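 Further: transcript level of a background control reporter unit measured by RT-PCR and capillary electrophoresis.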 The following applies: HepG2 Attagene TRANS M32 internal marker reporter. A digest of the protocol:
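Measures reporter mRNA induction in human HepG2 liver cells after 24 h chemical treatment. Transcripts from transiently transfected GAL4-UAS reporter units are amplified, fluorescently labelled and sized by capillary electrophoresis; gain of signal relative to DMSO.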

In assay [14] the target is Nuclear receptor subfamily 4 group A member 2 (Homo sapiens) (UniProt P43354). The assay can be described thus: ATG_NURR1_TRANS: Attagene TRANS-FACTORIAL HepG2 Assay for human Nuclear Receptor Related Protein 1 (NURR1) (AID 2282985). The following applies: HepG2 Attagene TRANS reporter, mRNA readout. The procedure, abridged:
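Transient transfection of HepG2, human liver cells, with multiple GAL4-UAS reporter transcription units. Cells dosed 24 h, RNA isolated, reverse-transcribed, PCR-amplified, FAM-labelled, HpaI-digested, sized by capillary electrophoresis. DMSO served as negative control.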

The target in assay [15] is Transcriptional activator Myb (Homo sapiens) (UniProt P10242). The assay can be described thus: ATG_Myb_CIS: Attagene CIS-FACTORIAL HepG2 Assay for human Myeloblastosis (Myb) Proto-Oncogene Transcription Factor (AID 2282986; active means hit-call score of the fitted dose curve at least 0.9, where 1 is the maximum; inactive means score below 0.9). The following applies: HepG2 Attagene CIS-FACTORIAL Myb reporter transcription; actives raise or lower the signal. A digest of the protocol: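 After 24 h of compound dosing, total RNA from transfected HepG2 cells is reverse-transcribed and the reporter sequences amplified, labeled and separated by capillary electrophoresis. Values come from bidirectional fitting against DMSO.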
Sequence of Transcriptional activator Myb (Homo sapiens) (P10242 whole entry, looked up): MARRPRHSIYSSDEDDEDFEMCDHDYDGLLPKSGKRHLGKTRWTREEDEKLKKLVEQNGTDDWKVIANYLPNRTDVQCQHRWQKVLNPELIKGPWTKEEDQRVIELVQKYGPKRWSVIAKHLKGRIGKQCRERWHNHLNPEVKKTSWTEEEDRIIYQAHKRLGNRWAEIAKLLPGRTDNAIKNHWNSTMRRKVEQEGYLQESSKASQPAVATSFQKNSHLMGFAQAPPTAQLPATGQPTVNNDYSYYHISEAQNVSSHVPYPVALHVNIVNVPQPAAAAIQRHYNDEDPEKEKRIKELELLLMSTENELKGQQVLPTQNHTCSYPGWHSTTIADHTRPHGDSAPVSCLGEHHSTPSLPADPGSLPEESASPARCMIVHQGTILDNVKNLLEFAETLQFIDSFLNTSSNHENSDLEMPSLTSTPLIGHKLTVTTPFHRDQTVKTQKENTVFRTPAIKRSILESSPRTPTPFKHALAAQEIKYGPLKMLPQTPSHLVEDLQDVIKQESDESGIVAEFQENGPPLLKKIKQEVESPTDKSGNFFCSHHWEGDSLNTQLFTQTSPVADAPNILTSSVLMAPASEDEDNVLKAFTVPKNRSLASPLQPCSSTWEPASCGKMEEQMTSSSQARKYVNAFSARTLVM

Assay [16] deals with Bile acid receptor (Homo sapiens) (UniProt Q96RI1). The assay can be described thus: ATG_FXR_TRANS: Attagene TRANS-FACTORIAL HepG2 Assay for Farnesoid X Receptor (FXR) (AID 2282979).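 Further: hits raise reporter mRNA above DMSO so AC50 marks FXR activation.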 Conditions: HepG2 Attagene TRANS FXR-GAL4 reporter transcription. The procedure, abridged:
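Transient transfection of HepG2 with multiplexed GAL4-UAS reporter units; exogenous FXR-GAL4 chimera. Dose 24 h → TriZol RNA → oligo(dT) RT → PCR, 6-FAM primer extension, HpaI cut → CE. Gain vs DMSO.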

Assay [17] in a line: ATG_M_06_TRANS: Attagene TRANS-FACTORIAL HepG2 Assay for M06 Transcription Factor (Internal Marker) (AID 2282983).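 Further: reporter transcript level by RT-PCR then capillary electrophoresis fluorescence.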 Conditions: HepG2 Attagene TRANS M06 internal marker reporter. A digest of the protocol: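 Transfect HepG2 with MRTUs → dose compounds 24 h → isolate RNA, oligo(dT) RT → PCR with reporter primers → 6-FAM primer extension → HpaI digest → CE fragment analysis. Positive direction vs DMSO.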

Assay [18] concerns the target Estrogen-related receptor gamma (Homo sapiens) (UniProt P62508). The assay can be described thus: ATG_ERRg_TRANS: Attagene TRANS-FACTORIAL HepG2 Assay for human Estrogen-Related Receptor gamma (ERRg) (AID 2282977).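 Further: hits increase reporter signal over DMSO so potencies reflect activators.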 Conditions: HepG2 Attagene TRANS reporter, ERRg transactivation. A digest of the protocol: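 Transfect HepG2 with multiple GAL4-UAS reporter transcription units; dose chemicals 24 h; isolate RNA, reverse-transcribe with oligo(dT), PCR-amplify, label with 6-FAM, digest with HpaI; size fragments by capillary electrophoresis. DMSO serves as negative control.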

Sequence of Hepatocyte nuclear factor 4-alpha (Homo sapiens) (P41235 whole entry, looked up, the tested form may be a part): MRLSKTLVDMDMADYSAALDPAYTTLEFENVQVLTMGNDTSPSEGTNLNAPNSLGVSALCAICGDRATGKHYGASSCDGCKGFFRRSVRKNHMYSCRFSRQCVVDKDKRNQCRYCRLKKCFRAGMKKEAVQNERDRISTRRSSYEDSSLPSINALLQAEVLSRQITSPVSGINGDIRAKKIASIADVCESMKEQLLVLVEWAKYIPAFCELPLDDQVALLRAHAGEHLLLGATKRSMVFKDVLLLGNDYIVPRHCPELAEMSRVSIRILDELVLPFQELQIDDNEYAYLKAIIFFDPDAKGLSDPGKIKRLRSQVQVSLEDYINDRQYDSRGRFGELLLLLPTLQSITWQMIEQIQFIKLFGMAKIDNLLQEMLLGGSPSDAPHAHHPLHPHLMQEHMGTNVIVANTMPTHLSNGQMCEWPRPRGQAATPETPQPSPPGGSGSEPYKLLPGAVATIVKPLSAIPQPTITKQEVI
Sequence of Bile acid receptor (Homo sapiens) (Q96RI1 whole entry, looked up, the tested form may be a part): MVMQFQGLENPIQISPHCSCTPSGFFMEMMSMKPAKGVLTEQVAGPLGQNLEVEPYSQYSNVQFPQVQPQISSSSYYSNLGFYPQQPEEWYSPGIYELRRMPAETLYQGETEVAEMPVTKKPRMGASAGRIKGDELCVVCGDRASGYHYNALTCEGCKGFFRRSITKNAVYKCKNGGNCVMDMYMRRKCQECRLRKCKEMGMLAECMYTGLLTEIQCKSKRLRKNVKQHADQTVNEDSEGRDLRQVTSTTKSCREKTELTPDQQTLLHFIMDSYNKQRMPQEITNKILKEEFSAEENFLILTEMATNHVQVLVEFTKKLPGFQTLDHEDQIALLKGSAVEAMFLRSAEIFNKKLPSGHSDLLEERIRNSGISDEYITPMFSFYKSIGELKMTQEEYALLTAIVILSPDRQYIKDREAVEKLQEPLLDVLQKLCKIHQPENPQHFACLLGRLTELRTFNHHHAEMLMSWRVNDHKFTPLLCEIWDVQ
Sequence of Oxysterols receptor LXR-beta (Homo sapiens) (P55055 whole entry, looked up, the tested form may be a part): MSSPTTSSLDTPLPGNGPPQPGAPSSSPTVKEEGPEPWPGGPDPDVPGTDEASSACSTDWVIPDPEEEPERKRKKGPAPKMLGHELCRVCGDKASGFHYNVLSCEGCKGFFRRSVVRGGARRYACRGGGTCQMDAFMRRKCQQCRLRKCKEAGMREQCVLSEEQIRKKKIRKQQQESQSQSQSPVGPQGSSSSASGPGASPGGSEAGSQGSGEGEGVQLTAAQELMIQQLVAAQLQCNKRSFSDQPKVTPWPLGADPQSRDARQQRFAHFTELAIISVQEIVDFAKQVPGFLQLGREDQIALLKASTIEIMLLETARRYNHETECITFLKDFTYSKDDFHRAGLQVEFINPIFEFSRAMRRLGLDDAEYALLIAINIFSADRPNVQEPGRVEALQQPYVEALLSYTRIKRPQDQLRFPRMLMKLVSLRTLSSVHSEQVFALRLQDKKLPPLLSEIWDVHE
Sequence of Estrogen receptor (Homo sapiens) (P03372 whole entry, looked up, the tested form may be a part): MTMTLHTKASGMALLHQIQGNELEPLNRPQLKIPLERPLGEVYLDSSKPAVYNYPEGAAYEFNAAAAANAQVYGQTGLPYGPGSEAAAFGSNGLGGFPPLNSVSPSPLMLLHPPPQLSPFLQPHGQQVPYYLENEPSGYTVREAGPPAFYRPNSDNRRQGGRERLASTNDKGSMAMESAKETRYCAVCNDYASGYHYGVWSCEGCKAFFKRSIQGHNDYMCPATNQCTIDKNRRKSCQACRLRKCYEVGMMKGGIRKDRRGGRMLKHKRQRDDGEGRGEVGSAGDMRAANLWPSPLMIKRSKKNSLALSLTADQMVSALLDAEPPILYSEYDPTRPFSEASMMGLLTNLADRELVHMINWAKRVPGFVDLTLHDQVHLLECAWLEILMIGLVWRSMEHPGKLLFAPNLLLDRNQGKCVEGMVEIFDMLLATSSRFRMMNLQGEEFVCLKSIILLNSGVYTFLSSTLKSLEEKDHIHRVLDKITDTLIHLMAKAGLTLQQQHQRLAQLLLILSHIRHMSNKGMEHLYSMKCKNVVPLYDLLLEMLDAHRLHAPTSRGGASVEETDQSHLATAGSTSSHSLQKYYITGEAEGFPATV
Sequence of Glucocorticoid receptor (Homo sapiens) (P04150 whole entry, looked up): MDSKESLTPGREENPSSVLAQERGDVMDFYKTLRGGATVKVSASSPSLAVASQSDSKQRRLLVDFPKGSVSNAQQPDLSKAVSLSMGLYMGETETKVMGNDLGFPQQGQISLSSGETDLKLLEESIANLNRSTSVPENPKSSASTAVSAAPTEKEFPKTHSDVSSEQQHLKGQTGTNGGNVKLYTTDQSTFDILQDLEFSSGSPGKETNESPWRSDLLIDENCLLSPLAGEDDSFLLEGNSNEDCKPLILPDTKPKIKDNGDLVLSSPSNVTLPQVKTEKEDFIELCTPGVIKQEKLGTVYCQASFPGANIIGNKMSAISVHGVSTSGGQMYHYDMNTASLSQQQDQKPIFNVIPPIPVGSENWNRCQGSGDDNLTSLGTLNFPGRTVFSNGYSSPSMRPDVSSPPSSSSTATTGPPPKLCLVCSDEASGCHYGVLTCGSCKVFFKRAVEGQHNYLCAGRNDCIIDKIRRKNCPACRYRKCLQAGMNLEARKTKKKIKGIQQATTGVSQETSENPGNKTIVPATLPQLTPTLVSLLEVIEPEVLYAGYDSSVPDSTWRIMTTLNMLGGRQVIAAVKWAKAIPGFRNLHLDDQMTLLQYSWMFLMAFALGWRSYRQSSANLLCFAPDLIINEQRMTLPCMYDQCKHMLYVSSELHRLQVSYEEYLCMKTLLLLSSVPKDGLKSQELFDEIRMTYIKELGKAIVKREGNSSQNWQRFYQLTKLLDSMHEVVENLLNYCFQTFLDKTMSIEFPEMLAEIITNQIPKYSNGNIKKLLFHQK
Sequence of Oxysterols receptor LXR-alpha (Homo sapiens) (Q13133 whole entry, looked up, the tested form may be a part): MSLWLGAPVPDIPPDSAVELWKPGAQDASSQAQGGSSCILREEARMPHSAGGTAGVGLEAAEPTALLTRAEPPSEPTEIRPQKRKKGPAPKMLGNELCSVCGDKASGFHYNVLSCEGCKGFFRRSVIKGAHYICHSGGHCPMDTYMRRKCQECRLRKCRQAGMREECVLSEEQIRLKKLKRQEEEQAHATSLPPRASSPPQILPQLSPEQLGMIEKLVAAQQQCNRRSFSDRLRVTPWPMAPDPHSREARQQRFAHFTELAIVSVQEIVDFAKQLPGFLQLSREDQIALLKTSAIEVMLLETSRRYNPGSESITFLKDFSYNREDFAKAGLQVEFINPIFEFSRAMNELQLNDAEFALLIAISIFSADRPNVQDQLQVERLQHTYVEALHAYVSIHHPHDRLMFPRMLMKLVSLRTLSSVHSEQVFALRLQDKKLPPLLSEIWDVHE
Sequence of Nuclear receptor subfamily 4 group A member 2 (Homo sapiens) (P43354 whole entry, looked up, the tested form may be a part): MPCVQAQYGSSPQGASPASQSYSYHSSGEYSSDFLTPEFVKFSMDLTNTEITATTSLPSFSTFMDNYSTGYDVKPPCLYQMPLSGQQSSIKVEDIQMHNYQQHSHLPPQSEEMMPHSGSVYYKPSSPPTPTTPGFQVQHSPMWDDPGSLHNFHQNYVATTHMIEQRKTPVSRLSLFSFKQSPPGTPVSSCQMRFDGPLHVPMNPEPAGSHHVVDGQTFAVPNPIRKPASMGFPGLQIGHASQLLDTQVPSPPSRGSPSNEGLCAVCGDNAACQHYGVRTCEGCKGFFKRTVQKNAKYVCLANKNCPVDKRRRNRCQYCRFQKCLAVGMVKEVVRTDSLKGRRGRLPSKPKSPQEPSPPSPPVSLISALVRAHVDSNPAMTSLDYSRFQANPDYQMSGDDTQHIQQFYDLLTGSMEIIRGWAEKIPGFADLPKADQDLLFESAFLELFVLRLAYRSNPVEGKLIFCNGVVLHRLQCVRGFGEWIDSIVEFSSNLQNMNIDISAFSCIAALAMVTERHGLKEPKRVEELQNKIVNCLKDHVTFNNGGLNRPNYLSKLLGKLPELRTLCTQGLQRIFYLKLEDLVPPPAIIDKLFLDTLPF

Regarding `CCCCCCOCCO`, the call in assay [1], in assay [2], in assay [3], in assay [4], in [5] and in assay [6] was inactive. Besides, the call in [7], in assay [8], in [9], in [10], in assay [11] and in [12] was inactive. For the same compound, the result in assay [13], in assay [14] and in [15] was inactive.
On to `COCCOCCOC`, for which the call in [1], in assay [2], in assay [3], in assay [4], in assay [5] and in assay [6] was inactive. For the same compound, the result in assay [7], in assay [8], in [16], in assay [10], in assay [11] and in assay [15] was inactive.
Regarding `Cc1c(C(=O)O)c(O)cc2c1C(=O)c1c(O)c([C@@H]3O[C@H](CO)[C@@H](O)[C@H](O)[C@H]3O)c(O)c(O)c1C2=O`, the compound was called inactive in [1], in assay [2], in assay [3], in assay [4], in assay [5] and in assay [6]. The compound was classed as inactive in [7], in [9], in assay [16], in [12], in assay [13] and in [14]. Besides, in assay [15], the compound was classed as inactive.
`Cc1ccc(Cl)cc1`: the result in assay [1], in assay [2], in assay [3], in assay [4], in assay [5] and in assay [6] was inactive. Moreover, the compound was called inactive in assay [7], in [11], in assay [12], in assay [13], in assay [14] and in assay [15].
With `CCCCCCCCCCCC(=O)OC`, the outcome in assay [1], in assay [2], in assay [3], in assay [4], in [5] and in assay [6] was inactive. Also, the compound was called inactive in [7], in [8], in assay [9], in assay [16], in assay [10] and in assay [11]. For the same compound, the compound was classed as inactive in assay [12], in assay [14] and in [15].
For orientation: AC50 means the midpoint of the concentration-response curve, whichever way the signal moves. Turning to `O=C(N[C@@H](Cc1ccccc1)[C@@H](O)C(=O)N1C[C@@H](O)[C@@H](O)C1)c1cc2cc(Cl)ccc2[nH]1`, the call in assay [1], in assay [2], in assay [3], in [4], in [5] and in [8] was inactive. The result in assay [9], in assay [13] and in assay [15] was inactive. The AC50 in assay [6] was 151 µM (active).
For `CC1=C(/C=C/C(C)=C/C=C/C(C)=C/CO)C(C)(C)CCC1`, the half-maximal activity concentration (AC50) in [1] was 25.9 µM (active); in [4], 1.85 µM (active); in assay [5], 4.28 µM (active); in [14], 2.86 µM (active). Also, the result in assay [2], in assay [3], in assay [6], in [8], in assay [11] and in [17] was inactive. In addition, the outcome in assay [13] and in assay [15] was inactive.
As for `Nc1nc(N)c2nc(CNc3ccc(C(=O)N[C@@H](CCC(=O)O)C(=O)O)cc3)cnc2n1`, the AC50 in assay [1] was 116 µM (active). In addition, the compound was called inactive in [2], in assay [3], in [4], in [5], in assay [6] and in assay [18]. Besides, the result in assay [9], in assay [16], in assay [11], in assay [12], in assay [17] and in assay [14] was inactive. In addition, in [15], the call was inactive.
For the compound `CNCc1cc(F)ccc1Oc1ccc(Cl)c(Cl)c1`, the compound was classed as inactive in assay [1], in assay [2], in assay [3], in assay [4], in assay [5] and in [6]. The outcome in assay [7], in [12] and in assay [15] was inactive.
For `CC(=O)OCCOCCOCCOC(C)=O`, the call in assay [1], in assay [2], in assay [3], in assay [4], in assay [5] and in assay [6] was inactive. Moreover, the call in assay [7], in assay [8], in [11] and in assay [15] was inactive.
